Reference: the supplement of paper PMC6555819

What was measured:
Assay in all cases: PBM binding z-score (relative to random genomic background probes); higher = stronger binding; sequences stand for … in GC…GCGATTGACAGCGTAGAATGAAGG
[1] = tested on: FXR:RXRa (NR concentration 270 nM, RXRa partner concentration 90 nM)
How it was run: (§1)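 Custom Agilent 4×180K protein-binding microarrays carried double-stranded probes, each with a 34-nt variable region. These regions held direct-repeat seeds, single-nucleotide variants, half-site ablations and random human genomic background sequences. Ligand-free nuclear receptor dimers were incubated on the arrays for 1 h, antibodies against each partner (one per run) detected binding, and scanned fluorescence was regression-normalized. Binding z-scores take the random background probes as reference.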

[2] = tested on: LXRa:RXRa (NR concentration 270 nM, RXRa partner concentration 90 nM)
How it was run: as §1

[3] = tested on: LXRa homodimer (NR concentration 270 nM)
How it was run: as §1

[4] = tested on: LXRb:RXRa (NR concentration 270 nM, RXRa partner concentration 90 nM)
How it was run: as §1

[5] = tested on: LXRb homodimer (NR concentration 270 nM)
How it was run: as §1

[6] = tested on: PPARa:RXRa (NR concentration 270 nM, RXRa partner concentration 90 nM)
How it was run: as §1

[7] = tested on: PPARg:RXRa (NR concentration 180 nM, RXRa partner concentration 90 nM)
How it was run: as §1

[8] = tested on: PPARg:RXRa 270nM:90nM, anti-RXR (NR concentration 270 nM, RXRa partner concentration 90 nM)
How it was run: as §1

[9] = tested on: PPARg:RXRa 30nM:10nM, anti-RXR (NR concentration 30 nM, RXRa partner concentration 10 nM)
How it was run: as §1

[10] = tested on: PPARg:RXRa 90nM:30nM, anti-RXR (NR concentration 90 nM, RXRa partner concentration 30 nM)
How it was run: as §1

[11] = tested on: PPARg:RXRa DBDmut IVT, anti-RXR (DBD mutation: RXRa K156A/R161A, NR concentration 270 nM, RXRa partner concentration 90 nM)
How it was run: as §1

[12] = tested on: PPARg:RXRa IVT, anti-PPARg (NR concentration 270 nM, RXRa partner concentration 90 nM)
How it was run: as §1

[13] = tested on: PPARg DBDmut:RXRa IVT, anti-PPARg (DBD mutation: PPARg1 K132A/R137A, NR concentration 270 nM, RXRa partner concentration 90 nM)
How it was run: as §1

[14] = tested on: PPARg DBDmut IVT, anti-PPARg (DBD mutation: PPARg1 K132A/R137A, NR concentration 270 nM)
How it was run: as §1

[15] = tested on: PPARg homodimer (NR concentration 180 nM)
How it was run: as §1

[16] = tested on: PXR:RXRa (NR concentration 270 nM, RXRa partner concentration 90 nM)
How it was run: as §1

[17] = tested on: PXR homodimer (NR concentration 270 nM)
How it was run: as §1

[18] = tested on: RARa:RXR (NR concentration 270 nM, RXRa partner concentration 90 nM)
How it was run: as §1

[19] = tested on: RARa homodimer (NR concentration 270 nM)
How it was run: as §1

[20] = tested on: RARb:RXRa (NR concentration 270 nM, RXRa partner concentration 90 nM)
How it was run: as §1

Sequence | PBM binding z-score [1] | PBM binding z-score [2] | PBM binding z-score [3] | PBM binding z-score [4] | PBM binding z-score [5] | PBM binding z-score [6] | PBM binding z-score [7] | PBM binding z-score [8] | PBM binding z-score [9] | PBM binding z-score [10] | PBM binding z-score [11] | PBM binding z-score [12] | PBM binding z-score [13] | PBM binding z-score [14] | PBM binding z-score [15] | PBM binding z-score [16] | PBM binding z-score [17] | PBM binding z-score [18] | PBM binding z-score [19] | PBM binding z-score [20]
TCTTTTAGATCAAGCAGGTTAAGAAAGCCTGAGT | 0.715 | 0.67 | -0.177 | 0.588 | 0.409 | 1.02 | -0.669 | 1.68 | 3.39 | 2.56 | 1.41 | 0.619 | 0.997 | 1.17 | -0.29 | 0.774 | 0.132 | 0.889 | -0.0558 | 0.269
TAATATAGGTAAAAGGTGAAAGTCGGTGTGGTAA | 1.84 | 2.01 | 0.364 | 2.04 | 0.134 | 6.16 | 10.5 | 9.06 | 9.53 | 10.1 | 7.05 | 6.22 | 2.17 | 1.62 | 2.02 | 1.8 | 0.982 | 3.16 | 1.75 | 1.94
TCTGGTAGATCAAAGGTTAAGAAAGCCGAAGCCT | 1.8 | 2.1 | 0.139 | 2.08 | -0.305 | 3.73 | 6.37 | 6.52 | 5.92 | 6.95 | 1.47 | 2.16 | -0.482 | 0.322 | 0.978 | 1.97 | 0.168 | 2.79 | 0.25 | 1.91
TAGCCTAGGTCAGATCGGGCCAGTTTACGCTATA | 2.08 | 0.989 | -0.49 | 0.503 | -0.465 | 1.74 | 0.188 | 0.541 | -0.568 | -0.123 | 0.41 | 1.12 | -0.332 | -0.719 | 0.0651 | 1.13 | -0.787 | 0.463 | -1.05 | 2.69
CCTAGTTGGTCAGAAGGTCACACACCGGATATGA | 3.53 | 3.45 | 1.87 | 3.36 | 1.07 | 4.17 | 2.81 | 4.25 | 1.8 | 3.82 | 1.63 | 2.85 | 1.32 | 0.414 | 4.39 | 3.98 | 1.29 | 4.56 | 3.08 | 3.85
ACTAGCAGGCCAAGTTTGGATCACTCAAACAAAG | -0.476 | -0.653 | -0.239 | -0.541 | -0.521 | -0.385 | 0.154 | -0.662 | -0.693 | -0.835 | 0.238 | 0.181 | -0.895 | -0.495 | -0.574 | -0.494 | -0.612 | -0.608 | -0.518 | 0.165
TCATATAGGTAAAGGTGAAAGTCGAACGATATGA | 0.768 | 1.27 | -0.00869 | 1.05 | -0.112 | 3.41 | 4.01 | 4.55 | 4.42 | 4.75 | 3.76 | 4.23 | 1.81 | 1.2 | 1.04 | 1.13 | -0.047 | 1.71 | 0.402 | 2.1
TCAGACAGGTGAAGGTAACTCTGGTACGCAGTCG | 0.419 | 2.39 | -0.038 | 1.46 | -0.229 | 1.23 | 0.517 | 2.02 | 3.66 | 2.66 | 2.58 | 0.996 | 0.246 | -0.784 | 0.246 | 0.678 | 0.0805 | 0.872 | 0.122 | 1.07
AGAACGAGGGCACGCTGAGATGATAGCAGAGTAG | 0.695 | 0.423 | -0.425 | 0.0557 | -0.697 | 2.1 | 2.33 | 1.98 | 0.819 | 1.41 | 4.28 | 3.41 | 0.615 | 0.133 | 0.5 | 0.342 | -0.229 | 0.762 | -0.576 | 2.5
TCATATAGGTAAATGATAGGTGAAAGTCCGATCT | 1.32 | 1.17 | 0.558 | 1.22 | 0.404 | 1.74 | 1.51 | 2.71 | 3.76 | 3.23 | 3.92 | 2.51 | 1.28 | 1.62 | 1.19 | 0.828 | 0.487 | 1.49 | 1.16 | 0.612
CCTACTGGGCCACCAAAGGTCATTGATTCAGTGA | 3.72 | 5.73 | 6.47 | 4.95 | 0.575 | 4.69 | 5 | 5.44 | 2.81 | 4.94 | 5.36 | 5.74 | 1.31 | 0.0425 | 4.38 | 5.69 | 2.75 | 6.23 | 2.56 | 4
ATCTCTAGGTAAAGTTCAGTGACAGATCGATAGA | 1.17 | 2.06 | 1.97 | 1.27 | 1.26 | 2.36 | 3.41 | 4.29 | 2.51 | 4.24 | 2.61 | 2.57 | 1.53 | 2.1 | 2.05 | 2.12 | 2.52 | 1.43 | 2.08 | 2.75
TCTCGGAGGACACGAAAGGTCAGAGCTCGACATC | 3.13 | 3.71 | 3.02 | 2.84 | -0.0794 | 3.45 | 1.37 | 2.8 | 2.54 | 2.41 | 1.62 | 1.53 | 0.174 | -1.26 | 3.04 | 3.96 | 0.404 | 4.18 | 1.9 | 4.14
CCTAGTTGGTCAGGAGGGCACACACCGGATATGA | 0.184 | 0.335 | 0.0656 | 0.24 | -0.0952 | 0.641 | 0.988 | 0.912 | 0.0866 | 0.594 | 0.374 | 1.62 | -0.178 | -0.301 | 1.22 | 0.369 | 0.17 | 0.233 | 0.714 | 1.71
